The results in this text go back to paper PMC7862700, “An all-to-all approach to the identification of sequence-specific readers for epigenetic DNA modifications on cytosine”.

Holding throughout (test): DAPPL (digital affinity profiling via proximity ligation, sequencing); 10 mM Tris-HCl pH 7.5, 50 mM NaCl, 1 mM DTT, 4% glycerol, room temperature, 30 min; GST-TFs on glutathione beads, 16-mer random dsDNA library, 0.1% formaldehyde crosslink after washing; high values mean tight binding
Experiment [1] deals with T1, FLI1 (Homo sapiens, UniProt Q01543 1-452).
T1 sequence: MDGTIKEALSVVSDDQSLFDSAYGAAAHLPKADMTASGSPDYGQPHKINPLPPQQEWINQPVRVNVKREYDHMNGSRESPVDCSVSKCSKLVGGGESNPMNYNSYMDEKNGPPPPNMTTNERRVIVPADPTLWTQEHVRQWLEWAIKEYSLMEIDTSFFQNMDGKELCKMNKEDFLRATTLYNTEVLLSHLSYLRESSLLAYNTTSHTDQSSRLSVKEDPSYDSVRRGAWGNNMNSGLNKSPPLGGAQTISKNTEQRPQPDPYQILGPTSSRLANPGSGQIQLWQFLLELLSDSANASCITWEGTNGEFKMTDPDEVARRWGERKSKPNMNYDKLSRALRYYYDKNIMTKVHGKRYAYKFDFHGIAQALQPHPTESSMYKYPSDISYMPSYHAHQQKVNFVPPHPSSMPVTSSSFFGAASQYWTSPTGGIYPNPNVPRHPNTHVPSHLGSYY
The conditions noted are these: protein: recombinant; tags: N-terminal GST; dsDNA, one strand shown. The gist of the method:
(§1)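 Beads coated with glutathione captured GST-fused human transcription factors that had been expressed in yeast, and the factors were then given DNA barcodes and pooled with a tag-only sample. The pools were incubated with 200 nmole of a random double-stranded 16-mer DNA library in Tris/NaCl/DTT/glycerol buffer for 30 min at room temperature, washed, crosslinked with 0.1% formaldehyde and proximity-ligated with BsaI/T4 ligase at 37 °C for 1 h. PCR amplification and Illumina NextSeq500 sequencing came last. Binding signal is each hexamer's read frequency for a factor divided by its frequency for the tag-only sample.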

The target in experiment [2] is T2, ELK1 (Homo sapiens, UniProt P19419 1-428).
T2 sequence: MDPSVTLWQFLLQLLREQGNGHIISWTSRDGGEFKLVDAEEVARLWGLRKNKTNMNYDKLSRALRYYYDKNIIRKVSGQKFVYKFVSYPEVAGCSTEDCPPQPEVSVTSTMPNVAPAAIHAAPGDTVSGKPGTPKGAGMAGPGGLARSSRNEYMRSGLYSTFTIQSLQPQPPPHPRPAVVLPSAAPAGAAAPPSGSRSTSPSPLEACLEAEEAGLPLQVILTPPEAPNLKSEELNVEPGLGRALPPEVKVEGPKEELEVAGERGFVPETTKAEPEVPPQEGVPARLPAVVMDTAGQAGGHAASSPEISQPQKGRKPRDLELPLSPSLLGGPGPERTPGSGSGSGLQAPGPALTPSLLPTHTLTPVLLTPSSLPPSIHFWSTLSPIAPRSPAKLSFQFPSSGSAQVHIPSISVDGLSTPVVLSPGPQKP
The note with it: protein: recombinant; tags: N-terminal GST; dsDNA, one strand shown. In a few lines: as §1

Experiment [3] deals with T3, GABPA (Homo sapiens, UniProt Q06546 1-454).
T3 sequence: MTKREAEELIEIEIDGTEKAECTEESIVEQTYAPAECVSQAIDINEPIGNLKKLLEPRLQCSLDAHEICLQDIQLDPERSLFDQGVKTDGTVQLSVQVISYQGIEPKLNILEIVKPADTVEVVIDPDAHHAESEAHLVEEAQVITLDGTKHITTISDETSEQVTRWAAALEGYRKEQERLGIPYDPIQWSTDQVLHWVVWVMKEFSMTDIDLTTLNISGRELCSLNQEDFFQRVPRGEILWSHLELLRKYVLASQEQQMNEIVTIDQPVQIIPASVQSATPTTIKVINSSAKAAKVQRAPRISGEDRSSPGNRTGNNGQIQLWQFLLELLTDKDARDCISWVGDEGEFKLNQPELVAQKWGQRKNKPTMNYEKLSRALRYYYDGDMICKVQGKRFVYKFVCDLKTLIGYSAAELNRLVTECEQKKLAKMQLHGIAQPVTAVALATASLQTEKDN
The conditions noted are these: protein: recombinant; tags: N-terminal GST; dsDNA, one strand shown. The gist of the method:
as §1

The target of experiment [4] is T4, ERG (Homo sapiens, UniProt P11308 1-479).
T4 sequence: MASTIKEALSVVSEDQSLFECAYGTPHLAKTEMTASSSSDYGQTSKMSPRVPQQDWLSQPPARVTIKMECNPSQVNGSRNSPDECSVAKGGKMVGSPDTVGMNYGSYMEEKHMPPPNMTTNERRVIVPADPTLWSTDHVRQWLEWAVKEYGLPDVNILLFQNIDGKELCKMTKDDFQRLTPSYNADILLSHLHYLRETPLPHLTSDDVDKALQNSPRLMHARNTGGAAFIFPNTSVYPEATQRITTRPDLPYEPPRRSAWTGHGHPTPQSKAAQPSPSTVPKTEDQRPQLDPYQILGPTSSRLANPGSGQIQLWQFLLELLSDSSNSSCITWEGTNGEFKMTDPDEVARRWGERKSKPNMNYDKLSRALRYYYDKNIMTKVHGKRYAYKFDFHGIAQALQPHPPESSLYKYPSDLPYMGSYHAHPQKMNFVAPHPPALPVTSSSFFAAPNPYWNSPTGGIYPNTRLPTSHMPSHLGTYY
The note with it: protein: recombinant; tags: N-terminal GST; dsDNA, one strand shown. In a few lines: as §1

Experiment [5] has as its target ELF1 (Homo sapiens, UniProt P32519 1-619). The note with it: protein: recombinant; tags: N-terminal GST; dsDNA, one strand shown. The gist of the method: as §1
In experiment [6] the target is T5, EHF (Homo sapiens, UniProt Q9NZC4 1-300).
T5 sequence: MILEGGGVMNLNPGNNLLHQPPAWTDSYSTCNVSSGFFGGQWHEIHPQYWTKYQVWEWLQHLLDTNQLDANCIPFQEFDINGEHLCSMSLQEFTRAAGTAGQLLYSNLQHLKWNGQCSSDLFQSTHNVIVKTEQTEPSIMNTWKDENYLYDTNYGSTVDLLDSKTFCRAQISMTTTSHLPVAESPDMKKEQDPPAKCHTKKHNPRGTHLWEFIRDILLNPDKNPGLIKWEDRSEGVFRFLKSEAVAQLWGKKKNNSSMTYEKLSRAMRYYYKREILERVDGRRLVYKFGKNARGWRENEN
The conditions noted are these: protein: recombinant; tags: N-terminal GST; dsDNA, one strand shown. The gist of the method: as §1

Experiment [7] deals with SPI1 (Homo sapiens, UniProt P17947 1-270). The conditions noted are these: protein: recombinant; tags: N-terminal GST; dsDNA, one strand shown. The gist of the method: as §1
The target in experiment [8] is SPIB (Homo sapiens, UniProt Q01892 1-262). The conditions noted are these: protein: recombinant; tags: N-terminal GST; dsDNA, one strand shown. In a few lines: as §1
In experiment [9] the target is T6, ELK3 (Homo sapiens, UniProt P41970 1-407).
T6 sequence: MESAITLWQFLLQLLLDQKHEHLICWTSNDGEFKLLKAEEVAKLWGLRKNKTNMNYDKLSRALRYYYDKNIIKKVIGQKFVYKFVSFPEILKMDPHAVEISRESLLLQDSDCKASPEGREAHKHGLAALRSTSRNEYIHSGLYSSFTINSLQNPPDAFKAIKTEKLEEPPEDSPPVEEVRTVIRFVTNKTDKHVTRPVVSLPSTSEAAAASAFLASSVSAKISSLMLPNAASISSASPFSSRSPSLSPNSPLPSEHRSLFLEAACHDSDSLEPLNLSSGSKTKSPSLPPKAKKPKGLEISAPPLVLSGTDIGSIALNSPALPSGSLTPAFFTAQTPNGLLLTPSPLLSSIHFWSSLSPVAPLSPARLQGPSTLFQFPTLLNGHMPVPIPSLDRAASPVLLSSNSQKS
The conditions noted are these: protein: recombinant; tags: N-terminal GST; dsDNA, one strand shown. The gist of the method: as §1

Experiment [10] deals with T7, FEV (Homo sapiens, UniProt Q99581 1-238).
T7 sequence: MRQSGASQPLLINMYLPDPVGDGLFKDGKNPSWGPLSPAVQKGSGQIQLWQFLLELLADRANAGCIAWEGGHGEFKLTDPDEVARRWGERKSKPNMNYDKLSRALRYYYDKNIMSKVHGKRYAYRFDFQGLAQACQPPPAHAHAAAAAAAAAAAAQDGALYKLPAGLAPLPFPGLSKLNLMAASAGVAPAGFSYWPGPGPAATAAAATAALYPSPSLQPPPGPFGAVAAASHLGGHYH
The note with it: protein: recombinant; tags: N-terminal GST; dsDNA, one strand shown. The gist of the method:
as §1

Experiment [11] addresses ETV5 (Homo sapiens, UniProt P41161 1-510). The note with it: protein: recombinant; tags: N-terminal GST; dsDNA, one strand shown. In a few lines: as §1
Experiment [12] addresses HSF1 (Homo sapiens, UniProt Q00613 1-529). The conditions noted are these: protein: recombinant; tags: N-terminal GST; chain copies: 3; dsDNA, one strand shown. The gist of the method:
as §1

In experiment [13] the target is T8, SPIC (Homo sapiens, UniProt Q8N5J4 1-248).
T8 sequence: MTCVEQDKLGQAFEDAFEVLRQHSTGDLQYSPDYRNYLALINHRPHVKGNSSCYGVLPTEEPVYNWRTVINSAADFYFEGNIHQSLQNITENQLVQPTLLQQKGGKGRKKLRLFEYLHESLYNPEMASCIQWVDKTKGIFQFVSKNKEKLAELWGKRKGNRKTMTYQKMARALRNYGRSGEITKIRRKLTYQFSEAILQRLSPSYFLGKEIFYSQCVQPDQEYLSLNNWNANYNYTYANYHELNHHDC
The note with it: protein: recombinant; tags: N-terminal GST; dsDNA, one strand shown. The gist of the method:
as §1

Experiment [14] addresses ELF4 (Homo sapiens, UniProt Q99607 1-663). The note with it: protein: recombinant; tags: N-terminal GST; dsDNA, one strand shown. The gist of the method:
as §1

Experiment [15] has as its target T9, ETV2 (Homo sapiens, UniProt O00321 1-342).
T9 sequence: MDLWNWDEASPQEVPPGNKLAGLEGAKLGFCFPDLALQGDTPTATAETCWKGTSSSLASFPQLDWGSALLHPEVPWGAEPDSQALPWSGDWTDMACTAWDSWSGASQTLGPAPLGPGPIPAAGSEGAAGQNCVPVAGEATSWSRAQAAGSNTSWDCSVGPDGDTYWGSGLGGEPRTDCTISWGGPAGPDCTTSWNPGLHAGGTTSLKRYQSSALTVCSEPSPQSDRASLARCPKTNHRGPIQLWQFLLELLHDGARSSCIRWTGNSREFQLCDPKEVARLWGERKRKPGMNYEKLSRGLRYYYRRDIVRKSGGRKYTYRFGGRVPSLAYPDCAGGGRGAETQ
The note with it: protein: recombinant; tags: N-terminal GST; dsDNA, one strand shown. The gist of the method:
as §1

Experiment [16] has as its target CRX (Homo sapiens, UniProt O43186 1-299). The conditions noted are these: protein: recombinant; tags: N-terminal GST; dsDNA, one strand shown. The gist of the method: as §1
Experiment [17] concerns the target ETV1 (Homo sapiens, UniProt P50549 1-477). The note with it: protein: recombinant; tags: N-terminal GST; dsDNA, one strand shown. The gist of the method:
as §1

ETV5, sequence (P41161 whole entry): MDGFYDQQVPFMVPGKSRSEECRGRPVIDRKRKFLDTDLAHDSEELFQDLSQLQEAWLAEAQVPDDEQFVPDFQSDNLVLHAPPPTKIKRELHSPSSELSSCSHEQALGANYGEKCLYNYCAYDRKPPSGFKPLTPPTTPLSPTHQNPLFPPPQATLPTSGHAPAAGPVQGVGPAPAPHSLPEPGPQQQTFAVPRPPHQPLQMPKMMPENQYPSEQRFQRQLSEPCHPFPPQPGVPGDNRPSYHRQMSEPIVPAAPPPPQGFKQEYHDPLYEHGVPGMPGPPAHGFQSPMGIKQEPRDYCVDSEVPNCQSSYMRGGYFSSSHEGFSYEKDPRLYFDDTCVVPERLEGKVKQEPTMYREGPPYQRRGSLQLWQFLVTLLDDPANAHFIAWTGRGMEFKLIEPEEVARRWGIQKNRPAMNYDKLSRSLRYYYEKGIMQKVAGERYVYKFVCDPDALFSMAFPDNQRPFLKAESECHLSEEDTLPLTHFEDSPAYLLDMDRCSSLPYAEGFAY
ELF4, sequence (Q99607 whole entry): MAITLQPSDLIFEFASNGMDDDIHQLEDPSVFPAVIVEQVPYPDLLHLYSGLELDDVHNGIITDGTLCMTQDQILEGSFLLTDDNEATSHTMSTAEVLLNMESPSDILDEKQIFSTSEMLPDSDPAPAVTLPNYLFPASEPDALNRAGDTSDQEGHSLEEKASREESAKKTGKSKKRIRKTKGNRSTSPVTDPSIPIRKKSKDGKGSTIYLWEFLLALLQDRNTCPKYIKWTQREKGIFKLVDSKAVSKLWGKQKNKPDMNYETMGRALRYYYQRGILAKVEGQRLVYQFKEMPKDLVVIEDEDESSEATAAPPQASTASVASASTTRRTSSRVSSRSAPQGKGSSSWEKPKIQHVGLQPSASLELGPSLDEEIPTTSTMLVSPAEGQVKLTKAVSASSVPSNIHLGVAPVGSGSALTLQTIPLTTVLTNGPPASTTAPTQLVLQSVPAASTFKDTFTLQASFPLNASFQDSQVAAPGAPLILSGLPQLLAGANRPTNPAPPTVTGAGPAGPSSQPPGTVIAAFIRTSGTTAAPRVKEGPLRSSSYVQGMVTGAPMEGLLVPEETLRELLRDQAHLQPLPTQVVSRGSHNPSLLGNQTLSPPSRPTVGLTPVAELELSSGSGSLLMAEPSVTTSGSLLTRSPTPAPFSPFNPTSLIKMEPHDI
CRX, sequence (O43186 whole entry): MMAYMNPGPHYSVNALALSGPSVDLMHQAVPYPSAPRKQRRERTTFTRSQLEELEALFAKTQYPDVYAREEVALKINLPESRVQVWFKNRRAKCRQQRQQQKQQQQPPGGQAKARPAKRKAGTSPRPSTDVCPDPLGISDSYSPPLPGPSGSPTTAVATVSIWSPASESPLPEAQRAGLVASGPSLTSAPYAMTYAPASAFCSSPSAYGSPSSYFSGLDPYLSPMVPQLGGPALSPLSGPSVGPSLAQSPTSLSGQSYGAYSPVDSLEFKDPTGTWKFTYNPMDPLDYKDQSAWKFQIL
ELF1, sequence (P32519 whole entry): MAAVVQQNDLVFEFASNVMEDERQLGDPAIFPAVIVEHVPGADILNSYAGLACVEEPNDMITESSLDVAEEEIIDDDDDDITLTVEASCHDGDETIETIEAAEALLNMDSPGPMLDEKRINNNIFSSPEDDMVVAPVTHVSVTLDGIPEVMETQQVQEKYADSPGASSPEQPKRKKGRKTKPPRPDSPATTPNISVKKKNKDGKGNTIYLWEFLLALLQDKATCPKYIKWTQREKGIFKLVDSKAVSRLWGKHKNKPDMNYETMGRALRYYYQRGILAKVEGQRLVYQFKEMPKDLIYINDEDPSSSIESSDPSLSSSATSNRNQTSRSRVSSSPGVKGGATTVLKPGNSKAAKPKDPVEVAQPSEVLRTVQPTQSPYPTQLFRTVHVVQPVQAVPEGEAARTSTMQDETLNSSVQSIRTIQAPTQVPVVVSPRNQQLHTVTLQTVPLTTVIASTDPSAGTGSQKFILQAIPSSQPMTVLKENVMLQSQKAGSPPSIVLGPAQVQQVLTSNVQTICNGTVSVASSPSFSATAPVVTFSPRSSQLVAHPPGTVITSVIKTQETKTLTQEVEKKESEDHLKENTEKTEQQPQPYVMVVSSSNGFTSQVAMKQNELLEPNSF
HSF1, sequence (Q00613 whole entry): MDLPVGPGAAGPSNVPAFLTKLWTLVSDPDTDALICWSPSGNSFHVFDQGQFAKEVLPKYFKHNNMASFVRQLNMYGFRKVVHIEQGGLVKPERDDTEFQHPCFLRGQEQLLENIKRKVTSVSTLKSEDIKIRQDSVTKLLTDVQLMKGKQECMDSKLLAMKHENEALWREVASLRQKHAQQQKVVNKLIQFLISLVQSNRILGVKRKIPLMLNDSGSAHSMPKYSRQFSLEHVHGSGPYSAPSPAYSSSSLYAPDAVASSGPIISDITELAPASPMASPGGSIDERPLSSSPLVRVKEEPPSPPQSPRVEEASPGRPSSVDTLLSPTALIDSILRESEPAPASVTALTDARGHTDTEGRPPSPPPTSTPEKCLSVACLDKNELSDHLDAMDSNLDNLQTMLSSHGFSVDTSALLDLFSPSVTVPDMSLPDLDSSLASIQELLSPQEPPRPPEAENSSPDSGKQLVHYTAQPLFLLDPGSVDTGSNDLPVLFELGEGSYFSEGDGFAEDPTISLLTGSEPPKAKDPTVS
ETV1, sequence (P50549 whole entry): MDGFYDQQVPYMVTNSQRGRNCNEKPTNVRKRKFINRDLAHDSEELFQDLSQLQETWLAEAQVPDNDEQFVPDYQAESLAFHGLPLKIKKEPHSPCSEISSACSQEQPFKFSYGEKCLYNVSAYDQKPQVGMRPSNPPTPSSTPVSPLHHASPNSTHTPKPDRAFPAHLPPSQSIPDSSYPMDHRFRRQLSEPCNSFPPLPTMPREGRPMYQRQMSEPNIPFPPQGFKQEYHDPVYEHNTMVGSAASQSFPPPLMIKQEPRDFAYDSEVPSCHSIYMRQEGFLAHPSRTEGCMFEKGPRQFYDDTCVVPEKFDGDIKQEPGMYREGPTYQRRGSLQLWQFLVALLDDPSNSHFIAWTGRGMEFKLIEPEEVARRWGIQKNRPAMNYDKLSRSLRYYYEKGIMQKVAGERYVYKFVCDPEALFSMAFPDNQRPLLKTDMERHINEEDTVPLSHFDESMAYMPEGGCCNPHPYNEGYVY
SPIB, sequence (Q01892 whole entry): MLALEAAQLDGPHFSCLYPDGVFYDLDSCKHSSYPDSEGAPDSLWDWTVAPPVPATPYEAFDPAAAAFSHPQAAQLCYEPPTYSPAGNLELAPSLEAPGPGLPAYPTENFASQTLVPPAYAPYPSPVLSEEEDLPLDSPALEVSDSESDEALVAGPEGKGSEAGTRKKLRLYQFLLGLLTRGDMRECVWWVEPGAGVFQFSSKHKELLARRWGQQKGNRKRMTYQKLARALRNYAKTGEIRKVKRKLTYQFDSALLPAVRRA

In the case of CTAGGC, the binding signal in experiment [1] is 1.17 fold enrichment (6-mer frequency, TF over GST control); in experiment [2], 1.1 fold enrichment (6-mer frequency, TF over GST control); in experiment [3], 1.23 fold enrichment (6-mer frequency, TF over GST control); in experiment [4] it was 1.13 fold enrichment (6-mer frequency, TF over GST control); in [5] it was 1.14 fold enrichment (6-mer frequency, TF over GST control); in experiment [6] it was 1.01 fold enrichment (6-mer frequency, TF over GST control). Besides, the binding signal is 1.07 fold enrichment (6-mer frequency, TF over GST control) in experiment [7]; 1.05 fold enrichment (6-mer frequency, TF over GST control) in [8]; 1.1 fold enrichment (6-mer frequency, TF over GST control) in experiment [9]; 1.16 fold enrichment (6-mer frequency, TF over GST control) in experiment [10]; 1.06 fold enrichment (6-mer frequency, TF over GST control) in [11]; 1.22 fold enrichment (6-mer frequency, TF over GST control) in [12]. In addition, the binding signal in experiment [13] is 1.15 fold enrichment (6-mer frequency, TF over GST control); in experiment [14], 1.16 fold enrichment (6-mer frequency, TF over GST control); in experiment [15] it was 1.21 fold enrichment (6-mer frequency, TF over GST control); in experiment [16] it was 1.17 fold enrichment (6-mer frequency, TF over GST control); in [17], 1.04 fold enrichment (6-mer frequency, TF over GST control).
